Where “and” joins values, the source holds several entries; their conditions need not be identical. Identical values can stand only once. Screen size: about 5,500 compounds; about 2,000 (36%) were called active. About 18% were inconclusive and are not listed. Rule as the data show it: active = normalized growth mostly below about 0.91 (no sharp cut-off); inconclusive = no clear call, values can overlap the other calls; inactive = mostly above about 0.92. The list shows a part of the results.
Experiment: chemical genetic growth profiling, strain panel (AID 1159580);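 also: tested at 20 µM; growth read once vehicle control cultures reached saturation at 30 °C; 1 = growth at the plate median or of vehicle wells; lower values mean less growth of the strain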
Conditions: S. cerevisiae deletion strains, growth OD

Measured: normalized growth

C[CH2][Hg][S]c1ccccc1C(=O)O
active: locus YAL013W, strain DEP1, hits give low values 0.0571 | locus YAL021C, strain ccr4, hits give low values 0.0644 | locus YAL026C, strain drs2, hits give low values 0.0601 | locus YAL030W, strain snc1, hits give low values 0.0549 | locus YBL061C, strain skt5, hits give low values 0.0584 | locus YBR009C, strain hhf1, hits give low values 0.0625 | locus YBR021W, strain FUR4, hits give low values 0.0826 | locus YBR023C, strain chs3, hits give low values 0.0607 | locus YBR171W, strain sec66, hits give low values 0.0719 | locus YBR229C, strain ROT2, hits give low values 0.0466 | locus YBR231C, strain swc5, hits give low values 0.0602 | locus YBR279W, strain paf1, hits give low values 0.0565 | locus YCL011C, strain gbp2, hits give low values 0.0545 | locus YCL016C, strain dcc1, hits give low values 0.0628 | locus YCL029C, strain bik1, hits give low values 0.0644 | locus YCL061C, strain MRC1, hits give low values 0.0624 | locus YCL069W, strain vba3, hits give low values 0.0582 | locus YCR088W, strain abp1, hits give low values 0.0571 | locus YDL005C, strain med2, hits give low values 0.0718 | locus YDL035C, strain GPR1, hits give low values 0.0506 | locus YDL040C, strain nat1, hits give low values 0.0559 | locus YDL074C, strain BRE1, hits give low values 0.0797 | locus YDL101C, strain DUN1, hits give low values 0.0547 | locus YDL134C, strain PPH21, hits give low values 0.0487 | locus YDL185W, strain tfp1, hits give low values 0.056 | locus YDL192W, strain arf1, hits give low values 0.0586 | locus YDR001C, strain nth1, hits give low values 0.0548 | locus YDR069C, strain doa4, hits give low values 0.0614 | locus YDR101C, strain arx1, hits give low values 0.0572 | locus YDR137W, strain rgp1, hits give low values 0.0826 | locus YDR150W, strain NUM1, hits give low values 0.058 | locus YDR159W, strain sac3, hits give low values 0.0891 | locus YDR162C, strain NBP2, hits give low values 0.0541 | locus YDR195W, strain ref2 0.117 | locus YDR297W, strain sur2, hits give low values 0.0559 | locus YDR318W, strain mcm21, hits give low values 0.0596 | locus YDR334W, strain swr1, hits give low values 0.06 | locus YDR335W, strain msn5, hits give low values 0.0577 | locus YDR388W, hits give low values 0.0549 | locus YDR392W, strain spt3, hits give low values 0.0928 | locus YDR502C, strain sam2, hits give low values 0.0576 | locus YEL003W, strain gim4, hits give low values 0.0526 | locus YEL037C, strain rad23, hits give low values 0.0545 | locus YEL061C, strain CIN8 (second series), hits give low values 0.058 | locus YEL061C, strain CIN8, hits give low values 0.0473 | locus YER015W, strain faa2, hits give low values 0.0585 | locus YER016W, strain bim1, hits give low values 0.059 | locus YER110C, hits give low values 0.0716 | locus YER111C, strain swi4, hits give low values 0.0734 | locus YER155C, strain BEM2 (second series), hits give low values 0.0849 | locus YER155C, strain BEM2, hits give low values 0.0624 | locus YER167W, strain BCK2, hits give low values 0.0502 | locus YFR010W, strain ubp6, hits give low values 0.0647 | locus YGL078C, strain dbp3, hits give low values 0.0538 | locus YGL086W, strain mad1, hits give low values 0.0535 | locus YGL167C, strain pmr1, hits give low values 0.0714 | locus YGL173C, strain kem1, hits give low values 0.0663 | locus YGL227W, strain vid30, hits give low values 0.059 | locus YGL240W, strain doc1, hits give low values 0.0734 | locus YGL248W, strain PDE1, hits give low values 0.0448 | locus YGL253W, strain hxk2, hits give low values 0.0514 | locus YGR078C, strain PAC10, hits give low values 0.0492 | locus YGR135W, strain pre9, hits give low values 0.0647 | locus YGR229C, strain SMI1, hits give low values 0.0574 | locus YGR252W, strain gcn5, hits give low values 0.152 | locus YHR013C, strain ard1, hits give low values 0.106 | locus YHR027C, strain rpn1, hits give low values 0.0612 | locus YHR030C, strain SLT2, hits give low values 0.0498 and 0.113 | locus YHR079C, strain IRE1 (second series), hits give low values 0.0541 | locus YHR079C, strain IRE1, hits give low values 0.123 | locus YHR094C, strain hxt1, hits give low values 0.0545 | locus YHR129C, strain ARP1, hits give low values 0.0546 | locus YHR142W, strain chs7, hits give low values 0.0696 | locus YHR200W, strain rpn10, hits give low values 0.057 | locus YIL066C, strain RNR3, hits give low values 0.0505 | locus YIL073C, strain SPO22, hits give low values 0.103 | locus YIL125W, strain kgd1, hits give low values 0.0543 | locus YIR030C, strain dcg1, hits give low values 0.0568 | locus YJL092W, strain hpr5, hits give low values 0.0555 | locus YJL095W, strain BCK1 (second series), hits give low values 0.0563 | locus YJL095W, strain BCK1, hits give low values 0.0505 and 0.109 | locus YJL115W, strain asf1, hits give low values 0.0695 | locus YJL129C, strain trk1, hits give low values 0.0829 | locus YJL134W, strain LCB3, hits give low values 0.0483 | locus YJL154C, strain vps35, hits give low values 0.0588 | locus YJL164C, strain tpk1, hits give low values 0.0629 | locus YJL166W, strain qcr8, hits give low values 0.0596 | locus YJL168C, strain set2, hits give low values 0.0562 | locus YJL187C, strain SWE1 (second series), hits give low values 0.0465 | locus YJL187C, strain SWE1, hits give low values 0.0547 | locus YJR043C, strain POL32, hits give low values 0.0607 | locus YJR066W, strain TOR1, hits give low values -0.000335
